# Laboratory results from PubChem BioAssay AID720621 (The Scripps Research Institute Molecular Screening Center, 2013).
# This is one part of the list. A number with no mark means an inactive call.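 How the source made its calls: active means inhibition above the mean of test compounds lying between the control limits plus 3 SD of those (cut at about 14% in these data); inactive means the rest.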
# Target: Fibrinogen beta chain (Homo sapiens) (UniProt P02675)
# Test: fibrin DD(E) probe displacement, second cyclic peptide – biochemical, fluorescence polarization, human fibrin, counter-screen for fibrin DD(E)-Tn6 binding project, confirmation (AID 720621);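 further: 0% = median of compound wells and 100% = wells with Aha-Tn7 blocking peptide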
# Conditions: TRITC-Tn6 fluorescence polarization displacement, at 8.3 µM, stronger effect = higher value
# Chain of Fibrinogen beta chain (Homo sapiens) (P02675 whole entry, looked up): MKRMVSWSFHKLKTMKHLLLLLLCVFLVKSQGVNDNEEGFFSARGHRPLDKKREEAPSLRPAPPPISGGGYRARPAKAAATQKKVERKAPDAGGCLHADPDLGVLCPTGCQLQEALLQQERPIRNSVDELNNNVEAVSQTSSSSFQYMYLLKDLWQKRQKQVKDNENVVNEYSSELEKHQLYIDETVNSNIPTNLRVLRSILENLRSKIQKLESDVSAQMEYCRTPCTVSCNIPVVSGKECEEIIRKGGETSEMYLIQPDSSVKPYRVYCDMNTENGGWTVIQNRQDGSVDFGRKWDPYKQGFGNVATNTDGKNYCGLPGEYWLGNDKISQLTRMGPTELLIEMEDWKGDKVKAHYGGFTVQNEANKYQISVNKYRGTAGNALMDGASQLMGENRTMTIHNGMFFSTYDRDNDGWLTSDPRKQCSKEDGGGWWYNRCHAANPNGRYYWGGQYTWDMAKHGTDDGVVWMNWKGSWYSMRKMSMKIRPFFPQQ
row,SMILES,inhibition [%]
1,COc1ccc2c(c1O)-c1cccc3c1[C@@H](C2)N(C)CC3,-6.45
2,Cc1cc(N2CCNC[C@@H]2C)ccc1N1CC[C@H](O)C1,2.02
